From publication PMC7862700, “An all-to-all approach to the identification of sequence-specific readers for epigenetic DNA modifications on cytosine”

Key:
Experiment in all cases: DAPPL (digital affinity profiling via proximity ligation, sequencing); 10 mM Tris-HCl pH 7.5, 50 mM NaCl, 1 mM DTT, 4% glycerol, room temperature, 30 min; GST-TFs on glutathione beads, 16-mer random dsDNA library, 0.1% formaldehyde crosslink after washing; high values mean tight binding
Settings in all cases: protein: recombinant; tags: N-terminal GST; dsDNA, one strand shown
[1] = biological target: T1, FEV (Homo sapiens, UniProt Q99581 1-238)
T1 sequence: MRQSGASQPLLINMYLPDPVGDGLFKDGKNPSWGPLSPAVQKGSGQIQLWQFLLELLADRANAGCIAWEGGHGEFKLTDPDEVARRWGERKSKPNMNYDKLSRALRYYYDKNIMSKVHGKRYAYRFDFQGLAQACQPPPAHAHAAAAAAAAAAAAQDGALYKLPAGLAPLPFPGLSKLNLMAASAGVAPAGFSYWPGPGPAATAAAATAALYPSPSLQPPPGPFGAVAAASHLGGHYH
Outline: (§1)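 The binding signal reported is, for every hexamer, its read frequency for a factor over its read frequency for the tag-only sample. Reads came from pools of yeast-expressed, GST-fused human transcription factors on glutathione beads, barcoded with DNA and mixed with that sample, which were incubated with 200 nmole of a random double-stranded 16-mer DNA library in Tris/NaCl/DTT/glycerol buffer at room temperature for 30 min. After washing, the pools were crosslinked with 0.1% formaldehyde, proximity-ligated with BsaI/T4 ligase for 1 h at 37 °C, PCR-amplified and sequenced on an Illumina NextSeq500.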

[2] = biological target: ETV5 (Homo sapiens, UniProt P41161 1-510)
Outline: as §1

[3] = biological target: T2, SPIC (Homo sapiens, UniProt Q8N5J4 1-248)
T2 sequence: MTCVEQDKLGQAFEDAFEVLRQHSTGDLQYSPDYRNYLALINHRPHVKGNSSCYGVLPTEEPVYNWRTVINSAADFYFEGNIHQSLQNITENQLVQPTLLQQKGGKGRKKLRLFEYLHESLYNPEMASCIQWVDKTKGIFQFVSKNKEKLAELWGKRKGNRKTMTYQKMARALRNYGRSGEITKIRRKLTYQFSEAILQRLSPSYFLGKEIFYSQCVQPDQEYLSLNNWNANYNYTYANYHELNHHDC
Outline: as §1

[4] = biological target: ELF4 (Homo sapiens, UniProt Q99607 1-663)
Outline: as §1

[5] = biological target: T3, ELK4 (Homo sapiens, UniProt P28324-2 1-405)
T3 sequence: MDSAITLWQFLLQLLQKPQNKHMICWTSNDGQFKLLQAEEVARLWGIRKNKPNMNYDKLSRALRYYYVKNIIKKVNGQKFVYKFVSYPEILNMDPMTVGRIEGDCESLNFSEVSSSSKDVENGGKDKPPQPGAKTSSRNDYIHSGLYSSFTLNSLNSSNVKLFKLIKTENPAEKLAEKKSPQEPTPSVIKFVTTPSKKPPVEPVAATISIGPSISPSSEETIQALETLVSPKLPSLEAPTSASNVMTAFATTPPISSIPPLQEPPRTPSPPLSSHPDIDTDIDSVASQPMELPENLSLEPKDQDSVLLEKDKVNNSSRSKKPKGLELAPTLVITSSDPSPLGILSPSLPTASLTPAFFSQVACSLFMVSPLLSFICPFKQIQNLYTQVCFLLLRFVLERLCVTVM
Outline: as §1

[6] = biological target: T4, ETV2 (Homo sapiens, UniProt O00321 1-342)
T4 sequence: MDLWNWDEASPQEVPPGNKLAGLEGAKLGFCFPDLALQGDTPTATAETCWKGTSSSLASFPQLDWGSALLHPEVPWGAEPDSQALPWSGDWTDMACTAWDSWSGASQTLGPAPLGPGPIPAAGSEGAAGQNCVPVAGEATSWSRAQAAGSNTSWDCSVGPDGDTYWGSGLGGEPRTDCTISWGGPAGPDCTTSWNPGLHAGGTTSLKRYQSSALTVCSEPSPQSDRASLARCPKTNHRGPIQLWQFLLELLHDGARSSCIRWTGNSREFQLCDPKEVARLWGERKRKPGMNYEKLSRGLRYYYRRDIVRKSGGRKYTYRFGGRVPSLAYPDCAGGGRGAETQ
Outline: as §1

[7] = biological target: T5, ELF3 (Homo sapiens, UniProt P78545 1-371)
T5 sequence: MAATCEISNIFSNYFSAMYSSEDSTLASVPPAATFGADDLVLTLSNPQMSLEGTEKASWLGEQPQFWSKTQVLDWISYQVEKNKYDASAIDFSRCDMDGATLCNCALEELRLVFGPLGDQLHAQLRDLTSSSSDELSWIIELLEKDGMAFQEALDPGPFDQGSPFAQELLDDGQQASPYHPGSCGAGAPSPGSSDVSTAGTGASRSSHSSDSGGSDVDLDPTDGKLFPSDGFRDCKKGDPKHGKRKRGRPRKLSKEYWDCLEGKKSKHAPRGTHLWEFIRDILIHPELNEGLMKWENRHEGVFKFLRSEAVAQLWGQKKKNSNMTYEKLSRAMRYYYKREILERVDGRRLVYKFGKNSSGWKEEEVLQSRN
Outline: as §1

[8] = biological target: ETV1 (Homo sapiens, UniProt P50549 1-477)
Outline: as §1

[9] = biological target: T6, ERF (Homo sapiens, UniProt P50548 1-548)
T6 sequence: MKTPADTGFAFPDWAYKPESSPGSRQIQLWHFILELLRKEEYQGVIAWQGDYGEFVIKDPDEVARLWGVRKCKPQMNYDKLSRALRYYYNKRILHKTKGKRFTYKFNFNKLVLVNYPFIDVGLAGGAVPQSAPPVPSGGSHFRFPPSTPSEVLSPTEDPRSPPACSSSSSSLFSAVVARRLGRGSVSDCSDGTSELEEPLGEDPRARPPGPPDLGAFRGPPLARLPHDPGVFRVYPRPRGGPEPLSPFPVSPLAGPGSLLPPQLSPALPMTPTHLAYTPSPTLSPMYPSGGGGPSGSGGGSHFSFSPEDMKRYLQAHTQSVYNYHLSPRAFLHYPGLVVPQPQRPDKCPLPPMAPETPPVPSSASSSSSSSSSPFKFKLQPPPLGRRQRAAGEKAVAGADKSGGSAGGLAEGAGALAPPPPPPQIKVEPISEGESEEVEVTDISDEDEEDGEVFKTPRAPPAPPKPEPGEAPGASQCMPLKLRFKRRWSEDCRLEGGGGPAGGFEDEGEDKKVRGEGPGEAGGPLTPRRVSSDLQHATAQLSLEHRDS
Outline: as §1

[10] = biological target: T7, ETV3L (Homo sapiens, UniProt Q6ZN32 1-361)
T7 sequence: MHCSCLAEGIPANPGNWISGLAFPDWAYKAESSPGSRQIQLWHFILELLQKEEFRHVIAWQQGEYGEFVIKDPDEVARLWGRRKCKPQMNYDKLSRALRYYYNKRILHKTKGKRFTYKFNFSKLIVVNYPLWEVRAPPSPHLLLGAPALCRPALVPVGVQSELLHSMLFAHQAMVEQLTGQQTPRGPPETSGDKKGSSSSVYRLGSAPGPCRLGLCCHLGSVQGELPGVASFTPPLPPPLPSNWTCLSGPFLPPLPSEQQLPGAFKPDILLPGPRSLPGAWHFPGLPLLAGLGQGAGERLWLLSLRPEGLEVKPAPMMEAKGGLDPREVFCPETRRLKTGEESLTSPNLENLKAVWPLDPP
Outline: as §1

[11] = biological target: T8, ETS2 (Homo sapiens, UniProt P15036 1-469)
T8 sequence: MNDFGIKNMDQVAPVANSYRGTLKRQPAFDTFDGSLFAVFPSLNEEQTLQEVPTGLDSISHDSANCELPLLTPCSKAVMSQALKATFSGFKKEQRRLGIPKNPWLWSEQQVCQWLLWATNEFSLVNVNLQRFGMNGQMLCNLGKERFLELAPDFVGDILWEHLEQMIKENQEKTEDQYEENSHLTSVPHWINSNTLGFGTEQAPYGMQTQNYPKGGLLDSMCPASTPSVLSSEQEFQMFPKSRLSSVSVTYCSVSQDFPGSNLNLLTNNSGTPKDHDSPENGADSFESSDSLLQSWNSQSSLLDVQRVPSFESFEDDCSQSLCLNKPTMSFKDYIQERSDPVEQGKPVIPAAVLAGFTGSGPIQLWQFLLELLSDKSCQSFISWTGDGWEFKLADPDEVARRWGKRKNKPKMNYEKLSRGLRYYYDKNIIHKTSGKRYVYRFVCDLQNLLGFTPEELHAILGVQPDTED
Outline: as §1

[12] = biological target: T9, SPDEF (Homo sapiens, UniProt O95238 1-335)
T9 sequence: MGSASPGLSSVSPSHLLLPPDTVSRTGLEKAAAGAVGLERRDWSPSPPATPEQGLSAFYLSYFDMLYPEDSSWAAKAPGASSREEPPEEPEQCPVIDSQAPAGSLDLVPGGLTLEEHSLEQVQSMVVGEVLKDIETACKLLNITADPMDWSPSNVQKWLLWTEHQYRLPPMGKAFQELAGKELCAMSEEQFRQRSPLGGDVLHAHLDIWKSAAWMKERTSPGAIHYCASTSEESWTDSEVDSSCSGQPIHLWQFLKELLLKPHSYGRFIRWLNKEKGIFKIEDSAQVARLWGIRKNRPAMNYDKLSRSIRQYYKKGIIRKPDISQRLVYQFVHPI
Outline: as §1

[13] = biological target: T10, ETV7 (Homo sapiens, UniProt Q9Y603 1-341)
T10 sequence: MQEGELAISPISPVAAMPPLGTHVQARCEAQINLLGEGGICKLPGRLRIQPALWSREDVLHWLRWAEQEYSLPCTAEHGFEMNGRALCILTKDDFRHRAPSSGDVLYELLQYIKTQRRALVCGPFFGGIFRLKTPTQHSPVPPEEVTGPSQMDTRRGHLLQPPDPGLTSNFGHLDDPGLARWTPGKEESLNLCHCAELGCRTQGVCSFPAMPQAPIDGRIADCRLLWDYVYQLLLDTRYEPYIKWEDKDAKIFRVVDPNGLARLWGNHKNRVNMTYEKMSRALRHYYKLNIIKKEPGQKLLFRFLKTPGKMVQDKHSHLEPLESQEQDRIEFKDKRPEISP
Outline: as §1

[14] = biological target: T11, ELF5 (Homo sapiens, UniProt Q9UKW6-2 1-255)
T11 sequence: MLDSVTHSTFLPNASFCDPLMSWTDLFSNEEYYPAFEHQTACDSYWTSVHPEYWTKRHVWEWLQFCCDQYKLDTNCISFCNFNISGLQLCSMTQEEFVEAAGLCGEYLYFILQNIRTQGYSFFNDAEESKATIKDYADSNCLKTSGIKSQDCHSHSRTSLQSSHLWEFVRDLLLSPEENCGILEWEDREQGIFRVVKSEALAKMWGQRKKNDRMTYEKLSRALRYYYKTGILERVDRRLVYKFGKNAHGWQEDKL
Outline: as §1

[15] = biological target: T12, ETV3 (Homo sapiens, UniProt P41162-2 1-143)
T12 sequence: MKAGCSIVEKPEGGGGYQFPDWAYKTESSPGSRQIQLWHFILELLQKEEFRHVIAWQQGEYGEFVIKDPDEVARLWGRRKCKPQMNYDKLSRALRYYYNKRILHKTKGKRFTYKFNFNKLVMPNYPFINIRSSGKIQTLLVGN
Outline: as §1

[16] = biological target: ETV6 (Homo sapiens, UniProt P41212 1-452)
Outline: as §1

Sequence of ETV6 (P41212 whole entry): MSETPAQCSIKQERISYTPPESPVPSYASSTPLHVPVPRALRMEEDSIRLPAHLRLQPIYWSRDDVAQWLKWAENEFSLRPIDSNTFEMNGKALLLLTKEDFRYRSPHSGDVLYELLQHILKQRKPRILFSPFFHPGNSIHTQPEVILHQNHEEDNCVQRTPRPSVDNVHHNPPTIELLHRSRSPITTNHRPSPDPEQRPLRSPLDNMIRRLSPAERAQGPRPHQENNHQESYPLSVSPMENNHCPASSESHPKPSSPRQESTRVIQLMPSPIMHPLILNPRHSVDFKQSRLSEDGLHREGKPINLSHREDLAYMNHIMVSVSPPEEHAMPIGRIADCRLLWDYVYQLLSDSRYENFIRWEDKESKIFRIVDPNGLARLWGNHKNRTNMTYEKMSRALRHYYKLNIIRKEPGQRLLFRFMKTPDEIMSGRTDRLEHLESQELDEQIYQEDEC
Sequence of ETV5 (P41161 whole entry): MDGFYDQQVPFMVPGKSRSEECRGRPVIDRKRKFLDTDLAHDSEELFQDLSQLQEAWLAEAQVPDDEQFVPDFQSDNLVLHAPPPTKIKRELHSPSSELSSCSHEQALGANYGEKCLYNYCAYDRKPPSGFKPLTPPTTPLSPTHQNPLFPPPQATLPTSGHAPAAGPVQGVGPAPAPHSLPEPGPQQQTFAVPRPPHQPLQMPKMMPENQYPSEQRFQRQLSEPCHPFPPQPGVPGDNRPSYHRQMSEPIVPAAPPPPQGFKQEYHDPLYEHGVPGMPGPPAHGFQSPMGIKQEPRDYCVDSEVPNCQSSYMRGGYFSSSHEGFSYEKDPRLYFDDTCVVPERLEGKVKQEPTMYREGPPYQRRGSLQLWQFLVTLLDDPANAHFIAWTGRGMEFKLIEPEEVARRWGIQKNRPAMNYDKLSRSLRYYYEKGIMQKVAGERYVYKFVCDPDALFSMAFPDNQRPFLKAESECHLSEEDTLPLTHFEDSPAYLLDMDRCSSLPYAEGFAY
Sequence of ELF4 (Q99607 whole entry): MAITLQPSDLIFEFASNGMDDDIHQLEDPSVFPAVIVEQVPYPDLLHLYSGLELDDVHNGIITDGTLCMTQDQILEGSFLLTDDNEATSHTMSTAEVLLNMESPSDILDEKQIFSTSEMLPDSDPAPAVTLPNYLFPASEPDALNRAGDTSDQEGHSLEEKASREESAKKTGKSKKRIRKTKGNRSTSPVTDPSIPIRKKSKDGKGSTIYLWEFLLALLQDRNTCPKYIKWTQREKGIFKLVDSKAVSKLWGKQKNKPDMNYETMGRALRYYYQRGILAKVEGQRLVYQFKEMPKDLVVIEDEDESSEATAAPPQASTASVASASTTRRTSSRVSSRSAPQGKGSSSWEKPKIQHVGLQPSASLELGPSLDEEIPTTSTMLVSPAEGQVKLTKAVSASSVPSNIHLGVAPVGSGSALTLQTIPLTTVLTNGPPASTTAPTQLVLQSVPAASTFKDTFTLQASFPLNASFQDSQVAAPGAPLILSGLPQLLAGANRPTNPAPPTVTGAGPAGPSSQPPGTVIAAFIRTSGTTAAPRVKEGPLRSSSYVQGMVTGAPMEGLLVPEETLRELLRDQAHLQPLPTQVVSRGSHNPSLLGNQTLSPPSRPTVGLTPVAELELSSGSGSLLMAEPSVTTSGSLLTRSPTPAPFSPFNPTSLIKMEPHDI
Sequence of ETV1 (P50549 whole entry): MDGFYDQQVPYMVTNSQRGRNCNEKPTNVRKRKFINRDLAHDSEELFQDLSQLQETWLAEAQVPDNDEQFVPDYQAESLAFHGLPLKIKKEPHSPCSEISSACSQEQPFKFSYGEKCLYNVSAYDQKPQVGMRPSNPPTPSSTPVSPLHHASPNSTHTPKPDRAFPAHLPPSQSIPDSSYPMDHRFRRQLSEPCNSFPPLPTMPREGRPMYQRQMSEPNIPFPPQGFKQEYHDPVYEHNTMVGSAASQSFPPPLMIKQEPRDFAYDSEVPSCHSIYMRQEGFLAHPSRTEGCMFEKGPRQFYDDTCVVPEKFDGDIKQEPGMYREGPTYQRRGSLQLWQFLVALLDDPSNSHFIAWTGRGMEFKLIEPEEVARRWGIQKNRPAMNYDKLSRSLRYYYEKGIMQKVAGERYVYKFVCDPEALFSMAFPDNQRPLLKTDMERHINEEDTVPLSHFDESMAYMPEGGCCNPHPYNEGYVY

| Sequence | binding signal [1] | binding signal [2] | binding signal [3] | binding signal [4] | binding signal [5] | binding signal [6] | binding signal [7] | binding signal [8] | binding signal [9] | binding signal [10] | binding signal [11] | binding signal [12] | binding signal [13] | binding signal [14] | binding signal [15] | binding signal [16] |
| --- | --- | --- | --- | --- | --- | --- | --- | --- | --- | --- | --- | --- | --- | --- | --- | --- |
| CAAACT | 1.17 fold enrichment (6-mer frequency, TF over GST control) | 1.16 fold enrichment (6-mer frequency, TF over GST control) | 1.14 fold enrichment (6-mer frequency, TF over GST control) | 1.17 fold enrichment (6-mer frequency, TF over GST control) | 1.15 fold enrichment (6-mer frequency, TF over GST control) | 1.21 fold enrichment (6-mer frequency, TF over GST control) | 1.06 fold enrichment (6-mer frequency, TF over GST control) | 1.28 fold enrichment (6-mer frequency, TF over GST control) | 1.23 fold enrichment (6-mer frequency, TF over GST control) | 1.14 fold enrichment (6-mer frequency, TF over GST control) | 1.21 fold enrichment (6-mer frequency, TF over GST control) | 1.16 fold enrichment (6-mer frequency, TF over GST control) | 1.15 fold enrichment (6-mer frequency, TF over GST control) | 1.18 fold enrichment (6-mer frequency, TF over GST control) | 1.13 fold enrichment (6-mer frequency, TF over GST control) | 1.21 fold enrichment (6-mer frequency, TF over GST control) |
| GCGTCC | 1.36 fold enrichment (6-mer frequency, TF over GST control) | 1.16 fold enrichment (6-mer frequency, TF over GST control) | 1.23 fold enrichment (6-mer frequency, TF over GST control) | 1.2 fold enrichment (6-mer frequency, TF over GST control) | 1.25 fold enrichment (6-mer frequency, TF over GST control) | 1.08 fold enrichment (6-mer frequency, TF over GST control) | 1.37 fold enrichment (6-mer frequency, TF over GST control) | 1.26 fold enrichment (6-mer frequency, TF over GST control) | 1.32 fold enrichment (6-mer frequency, TF over GST control) | 1.24 fold enrichment (6-mer frequency, TF over GST control) | 1.18 fold enrichment (6-mer frequency, TF over GST control) | 1.56 fold enrichment (6-mer frequency, TF over GST control) | 1.17 fold enrichment (6-mer frequency, TF over GST control) | 1.25 fold enrichment (6-mer frequency, TF over GST control) | 1.24 fold enrichment (6-mer frequency, TF over GST control) | 1.19 fold enrichment (6-mer frequency, TF over GST control) |
